Only some compounds are listed: those with a hit (about 10% of all), similar ones and a draw of the others.
RORg inh: inhibitors of mouse ROR gamma transcriptional activity; 310,000 compounds, 5.4% hits; Drosophila S2 Gal4-RORgamma UAS-luciferase reporter, 20 h; AID 2551; Potency, µM (top dose mostly 53.6 µM), for inactives: at the highest dose activity change, negative = inhibition, usual class: inhibitors; P51450; further: on the % scale 0 is the no-effect control and ±100 the full control effect; nearly all actives have a fitted effect of over 60% in size
Target sequence (P51450 whole entry, looked up, the tested form may be a part): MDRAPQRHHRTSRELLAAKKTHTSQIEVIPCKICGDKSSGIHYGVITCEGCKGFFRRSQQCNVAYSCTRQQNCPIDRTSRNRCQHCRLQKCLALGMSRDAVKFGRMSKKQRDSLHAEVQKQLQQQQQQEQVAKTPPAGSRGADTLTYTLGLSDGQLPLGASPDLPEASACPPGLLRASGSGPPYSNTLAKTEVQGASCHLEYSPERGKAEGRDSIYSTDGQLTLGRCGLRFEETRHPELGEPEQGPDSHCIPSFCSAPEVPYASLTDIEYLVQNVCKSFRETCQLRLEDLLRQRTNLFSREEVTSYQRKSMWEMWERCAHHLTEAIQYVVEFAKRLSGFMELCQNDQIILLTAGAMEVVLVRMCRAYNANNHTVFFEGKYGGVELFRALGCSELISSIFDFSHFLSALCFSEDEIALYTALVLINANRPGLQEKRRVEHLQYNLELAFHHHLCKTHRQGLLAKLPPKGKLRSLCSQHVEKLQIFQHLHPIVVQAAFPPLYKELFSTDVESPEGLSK
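Drosophila Schneider cells stably carrying a metallothionein-driven Gal4 DBD–ROR gamma fusion and a UAS-Photinus luciferase reporter were exposed to compound for 1 hr, then induced with copper sulfate (700 uM final) for 20 hr at ambient temperature before luminescence reading.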
KB-V1 MDR tox: KB-V1 MDR subline cytotoxicity; KB-V1 MDR cells viability, CellTiter-Glo, 72 h; Potency, µM (doses to about 46.1 µM), hits mostly cytotoxic; 400,000 compounds, 3.4% hits; further: on the % scale 0 is the no-effect control and ±100 the full control effect; nearly all actives have a fitted effect of over 60% in size
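Luminescent ATP read-out (CellTiter-Glo, 10 min) measures survival of drug-selected KB-V1 MDR cells after 72 h, 37 degrees C compound exposure. Medium: phenol-red-free DMEM, 10% FBS. Values from fitted concentration-response curves.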
SW480 rereplic: inducers of DNA re-replication in SW480 colon cancer cells. SW480 DNA re-replication, Hoechst DNA content imaging, 48 h. 340,000 compounds, 1.8% hits. AID 624297. Potency, µM (titrated, usually from 46.1 µM), inactives show at the highest dose re-replication activation, actives largely listed as activators; further: % of control where 0% means no effect; nearly all actives have a fitted effect of over 55% in size
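Per well, 250 cells were exposed to pinned compound for 48 hr. Nuclear DNA was visualised with Hoechst (40 min, 37 C) and total object intensity recorded by fluorescence scanning.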
VP16 counter: Gal4-VP16 reporter inhibition counter-screen | 310,000 compounds, 3.5% hits | Drosophila S2 Gal4-VP16 UAS-luciferase, luminescence, 20 h | Potency, µM (titrated, usually from 53.6 µM), inactives show at the highest dose activity, negative = inhibition, most hits filed as inhibitors | AID 2546;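 further: Gal4-VP16 expression switched on by copper sulfate through the metallothionein promoter; on the % scale 0 is the no-effect control and ±100 the full control effect; nearly all actives have a fitted effect of over 50% in size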
KB-3-1 cytotox: kills parental KB-3-1 adenocarcinoma cells | 400,000 compounds, 1.4% hits | Potency, µM (highest dose often 46.1 µM), most hits filed as cytotoxic | AID 1347075 | KB-3-1 viability, CellTiter-Glo ATP luminescence, 72 h; further: on the % scale 0 is the no-effect control and ±100 the full control effect; nearly all actives have a fitted effect of over 60% in size
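Screening of KB-3-1 cells (DMEM, 10% FBS, phenol-red free) ran from lowest to highest compound concentration; after 72 h at 37 °C viability was read luminescently and curves fitted.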
MCF10A rerep: inducers of DNA re-replication in MCF 10A breast cells | MCF 10A DNA re-replication, Hoechst nuclear intensity, 48 h | Potency, µM (doses to about 46.1 µM), for the others: at the top dose activity, positive = re-replication, hits mostly activators | 350,000 compounds, 2.9% hits | AID 624296; further: % of control where 0% means no effect; nearly all actives have a fitted effect of over 50% in size
Starred values were filed as active, the others as inactive; i = inactive; ? = inconclusive; nt = no result shown; ! = not confirmed by another sample; [ ] = remark or other dose. The call rests on the fitted dose curve; in most records, active means well fitted curve in the direction sought with a large enough effect; inconclusive means small, poorly fitted or top-dose-only effect, or another doubt; inactive means no such curve, though single readings can be large; an effect the other way counts as inactive or inconclusive. Potency means the concentration at half of the fitted maximal effect.

SMILES | RORg inh | KB-V1 MDR tox | SW480 rereplic | VP16 counter | KB-3-1 cytotox | MCF10A rerep
C=C1C=C(C(F)F)n2ncc(C(=O)NCCc3ccc(Cl)cc3)c2N1 | nt | i | nt | nt | i | nt
N#CC(C#N)=Cc1cn(-c2ncc(C(F)(F)F)cc2Cl)c2ccccc12 | 11µM* | ? | 0% | ? | i | ?
O=C(c1cc(-c2ccc(Br)cc2)n[nH]1)N1CCN(S(=O)(=O)c2ccc(Br)s2)CC1 | nt | i | nt | nt | i | nt
CC(C)(C)OC(=O)N1CCC(c2c(C(=O)NCc3ccco3)cnn2-c2ccc(F)cc2)CC1 | nt | i | nt | nt | i | nt
Cc1ccc(C)c(CSc2nnc(-c3cccs3)n2Cc2ccco2)c1 | -13% | 18µM* | ? | -1% | i | 21µM*
C(=C\c1nc2ccccc2[nH]1)/c1ccccc1 | 7.1µM* | i | 15µM* | 8.9µM* | 18µM* | 5.2µM*
Cc1ccc(SCCC(=O)Nc2ccccc2C(=O)N2CCOCC2)cc1 | 3% | 23µM* | -6% | -6% | i | -10%
CC1(C)Cc2ccccc2C(N/N=C/c2ccc(Cl)cc2)=N1 | -40% | 15µM* | 4% | -21% | ? | ?
CSc1cccc(Nc2cc(C(=O)NCCCN(Cc3ccccc3)C(C)C)c3ccccc3n2)c1 | nt | 16µM* | nt | nt | i | nt
c1ccc(C[n+]2csc3ccccc32)cc1 | ? | i | ? | ? | i | 23µM*
COc1ccc(NC(=O)N2CCN(c3cccc(C(F)(F)F)c3)CC2)cc1OC | 36% | 13µM* | 1% | ? | i | 5%
CCOC(=O)c1cc2c(nc1N)CCCC2 | -15% | i | -26% | -16% | i | -1%
CCN1C(=O)c2cccc3c(NC(=O)c4cccc(N5C(=O)CCC5=O)c4)ccc1c23 | -35% | i | -7% | -10% | i | 7%
Cc1cccc(CC2SC(N)=NC2=O)c1 (stereo not given) | -2% | i | 3% | -2% | i | 3%
S=c1[nH]nc(SCc2ccccc2)c2[nH]cnc12 | nt | ? | -19% | nt | i | -35%
Cc1ccc(Cn2nnnc2CN2CCC(NC(=O)c3ccc(Br)cc3)CC2)cc1 | 6% | 18µM* | -3% | 3% | i | 3%
COc1ccc(NC(=O)c2oc3ccccc3c2NC(=O)Cc2coc3cc(C)ccc23)cc1 | nt | i | nt | nt | i | nt
C=CS(=O)(=O)c1c2cc(OC)ccc2nc2ccc(OC)cc12 | nt | 21µM* | 21µM* | nt | ? | ?
O=C(CCl)N1N=C(c2cccs2)CC1c1ccco1 (stereo not given) | 11µM* | ? | 12µM* | ? | ? | 18µM*
Fc1ccc2cc(-c3ccccc3F)ncc2c1 | nt | i | 13% | nt | i | -4%
O=C1c2cc(S(=O)(=O)N3CCOCC3)ccc2-c2ccc(S(=O)(=O)N3CCOCC3)cc21 | nt | i | nt | nt | ? | nt
Cn1c(C23CC4CC(CC(C4)C2)C3)n[nH]c1=S | 5µM* | ? | ? | 8.9µM* | i | 2%
CC1=C(C(=O)Nc2ccccc2)C(c2cccc(O)c2)n2nc(-c3ccccc3Cl)nc2N1 (stereo not given) | nt | ? | nt | nt | i | nt
COc1cc(S(=O)(=O)NCCc2c(C)[nH]c3ccc(C)cc23)ccc1Br | nt | i | nt | nt | i | nt
CCCN(CCC)S(=O)(=O)c1ccc(N2CCCCS2(=O)=O)cc1 | nt | i | nt | nt | i | nt
SMILES | RORg inh | KB-V1 MDR tox | SW480 rereplic | VP16 counter | KB-3-1 cytotox | MCF10A rerep
COc1ccc2[nH]c(=O)c(CN(C(=O)NC3CCCCC3)C3CCCCC3)cc2c1 | 35% | 10µM* | 16% | 0% | ? | 2%
Cc1cccc(C)c1NC(=O)c1c(-c2ccccc2)noc1C | 10µM* | ? | -17% | 10% | i | -9%
COc1ccc(C(C(=O)NC2CCCCC2)N(C(=O)CCl)c2ccc(C)cc2)cc1 (stereo not given) | -31% | ? | 2.6µM* | 0% | ? | 30%
COc1cccc(NC(=O)C2(C)CCN2C(=O)CCc2ccc(Cl)cc2Cl)c1 (stereo not given) | nt | ? | nt | nt | i | nt
C/C(=N\NC(=O)Cn1c(C)nc2ccccc21)c1cccs1 | ? | 15µM* | -2% | -29% | i | 3%
COc1cccc(Nc2nc(N)nc(-c3oc4ccccc4c3C)n2)c1 | 0% | 4.6µM* | 13µM* | -9% | ? | 7.3µM*
Cc1cccc(CNC(=O)C2CCN(c3nc4ccc(Cl)cc4[nH]3)CC2)c1 | nt | i | nt | nt | i | nt
O=C(O)c1ccccc1NC(=O)C(Cc1ccccc1)N1C(=O)c2ccccc2C1=O (stereo not given) | 17% | i | -20% | 4% | i | -2%
CNC(=O)C1(CC(C)C)C=CCN1C(=O)c1ccccc1 (stereo not given) | 3% | nt | nt | -6% | nt | nt
CCc1cccc(NC(=O)CN2Cc3ccccc3C2=O)c1 | nt | i | nt | nt | i | nt
COc1ccc(/C=C2/C(=O)N(c3nc4ccccc4s3)N=C2CSc2ccc(Cl)cc2)cc1 | 14µM* | i | 20% | 13µM* | i | ?
COc1ccc(COC(=O)N/N=C2/C[C@@H](O)[C@@H](O)[C@@H]3[C@@H]4C(=O)N(C5CCCCC5)C(=O)[C@H]4CC[C@H]23)cc1 | 6%[10 µM] | nt | nt | 10%[10 µM] | nt | nt
COCCOC(=O)/C(=C\c1cc(C(C)(C)C)c(O)c(C(C)(C)C)c1)C(C)=O | ? | i | ? | 1% | i | 3.3µM*
COC(=O)C(CC(=O)c1ccc(Br)cc1)n1ccnc1 (stereo not given) | 0.63µM* | i | nt | 1µM* | i | nt
CC(=NNC(N)=S)c1ccc2cc3c(cc2c1)OCO3 | nt | 0.58µM* | nt | nt | ? | nt
Cc1[nH]nc(N=CC2=C(O)CC(c3ccco3)CC2=O)c1-c1ccccc1 (stereo not given) | 0% | 16µM*! | -5% | 15% | i | 8%

Screening results: PubChem, National Center for Advancing Translational Sciences (NCATS)
